Test results taken from the supplement of paper PMC11001985.

compound: C#CCNC(=O)CCSSCCC(=O)NCCc1ccc(C=O)c(C=O)c1; experiment: lysine labeling ratio R10:1 (500 µM / 50 µM probe), SILAC-ABPP in living cells; higher = lower intrinsic lysine reactivity toward the probe, active = 2 or less; details: HeLa; probe concentrations 500 vs 50 µM
Summary of the method: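 In PBS at room temperature, living HeLa cells grown with SILAC light or heavy labels were treated with 50 µM or 500 µM of an alkyne-tagged, disulfide-linked lysine probe, with label swaps in both directions. Analysis was by LC-MS/MS on a TIMS-TOF Pro after click to biotin-azide, neutravidin capture and DTT release. For each lysine, R is the median across forward and reverse replicates of the filtered median high-probe/low-probe MS1 peptide ratio, capped at 20.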

Sequence of UniProt P27348 (P27348 whole entry): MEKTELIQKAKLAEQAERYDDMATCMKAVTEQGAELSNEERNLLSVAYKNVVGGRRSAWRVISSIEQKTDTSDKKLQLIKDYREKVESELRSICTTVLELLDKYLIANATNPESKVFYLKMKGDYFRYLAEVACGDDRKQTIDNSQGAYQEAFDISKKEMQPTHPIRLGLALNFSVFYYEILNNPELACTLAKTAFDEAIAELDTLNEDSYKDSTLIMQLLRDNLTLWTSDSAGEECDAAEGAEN
Sequence of UniProt P30101 (P30101 whole entry): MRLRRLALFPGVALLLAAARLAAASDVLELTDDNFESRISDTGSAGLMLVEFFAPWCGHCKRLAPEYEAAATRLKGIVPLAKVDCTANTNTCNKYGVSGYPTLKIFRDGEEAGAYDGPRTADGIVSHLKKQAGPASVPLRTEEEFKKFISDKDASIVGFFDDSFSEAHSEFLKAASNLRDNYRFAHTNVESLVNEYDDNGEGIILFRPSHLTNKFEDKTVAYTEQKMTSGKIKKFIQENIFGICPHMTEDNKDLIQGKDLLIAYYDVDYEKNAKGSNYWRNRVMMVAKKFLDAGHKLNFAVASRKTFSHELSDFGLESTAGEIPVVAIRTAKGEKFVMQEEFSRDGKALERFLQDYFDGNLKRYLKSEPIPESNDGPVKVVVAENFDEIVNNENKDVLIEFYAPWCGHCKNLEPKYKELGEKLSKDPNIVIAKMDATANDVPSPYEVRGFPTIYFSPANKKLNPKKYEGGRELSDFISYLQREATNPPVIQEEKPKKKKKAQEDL
Sequence of UniProt P22234 (P22234 whole entry): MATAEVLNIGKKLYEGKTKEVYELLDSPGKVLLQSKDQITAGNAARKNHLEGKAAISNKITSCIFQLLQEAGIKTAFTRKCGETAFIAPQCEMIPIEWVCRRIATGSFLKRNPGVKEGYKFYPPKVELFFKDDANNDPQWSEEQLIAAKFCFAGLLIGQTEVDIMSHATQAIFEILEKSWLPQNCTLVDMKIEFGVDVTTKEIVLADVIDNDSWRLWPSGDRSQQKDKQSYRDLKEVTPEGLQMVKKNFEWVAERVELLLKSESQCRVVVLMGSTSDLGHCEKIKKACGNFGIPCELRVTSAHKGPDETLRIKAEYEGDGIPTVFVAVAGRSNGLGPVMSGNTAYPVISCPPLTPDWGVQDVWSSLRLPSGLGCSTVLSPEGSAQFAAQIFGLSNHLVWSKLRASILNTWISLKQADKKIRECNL
Sequence of UniProt P55060 (P55060 whole entry): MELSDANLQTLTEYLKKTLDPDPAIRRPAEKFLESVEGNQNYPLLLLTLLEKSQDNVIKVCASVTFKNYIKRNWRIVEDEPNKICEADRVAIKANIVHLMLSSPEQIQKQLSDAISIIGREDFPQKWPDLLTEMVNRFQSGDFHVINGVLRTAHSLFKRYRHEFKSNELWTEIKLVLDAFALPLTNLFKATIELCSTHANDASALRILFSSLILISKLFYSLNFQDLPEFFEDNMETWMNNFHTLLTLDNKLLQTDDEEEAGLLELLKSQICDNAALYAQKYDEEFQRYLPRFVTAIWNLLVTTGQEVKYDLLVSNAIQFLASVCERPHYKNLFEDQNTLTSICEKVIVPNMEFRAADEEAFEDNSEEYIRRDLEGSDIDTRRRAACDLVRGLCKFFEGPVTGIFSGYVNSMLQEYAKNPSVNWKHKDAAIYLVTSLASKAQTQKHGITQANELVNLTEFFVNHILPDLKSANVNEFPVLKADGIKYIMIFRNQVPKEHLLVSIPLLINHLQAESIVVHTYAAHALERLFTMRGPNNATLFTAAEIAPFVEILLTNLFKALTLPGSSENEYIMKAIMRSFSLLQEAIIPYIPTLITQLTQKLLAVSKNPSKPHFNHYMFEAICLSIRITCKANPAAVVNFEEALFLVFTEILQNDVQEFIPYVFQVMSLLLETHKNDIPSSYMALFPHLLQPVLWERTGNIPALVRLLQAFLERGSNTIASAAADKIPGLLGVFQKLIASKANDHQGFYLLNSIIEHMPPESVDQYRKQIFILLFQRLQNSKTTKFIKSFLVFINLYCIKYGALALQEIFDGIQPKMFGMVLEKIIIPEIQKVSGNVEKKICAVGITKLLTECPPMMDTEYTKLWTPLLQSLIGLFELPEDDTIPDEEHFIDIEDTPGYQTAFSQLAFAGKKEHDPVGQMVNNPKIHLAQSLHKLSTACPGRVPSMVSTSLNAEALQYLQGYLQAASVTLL
Sequence of UniProt Q01974 (Q01974 whole entry): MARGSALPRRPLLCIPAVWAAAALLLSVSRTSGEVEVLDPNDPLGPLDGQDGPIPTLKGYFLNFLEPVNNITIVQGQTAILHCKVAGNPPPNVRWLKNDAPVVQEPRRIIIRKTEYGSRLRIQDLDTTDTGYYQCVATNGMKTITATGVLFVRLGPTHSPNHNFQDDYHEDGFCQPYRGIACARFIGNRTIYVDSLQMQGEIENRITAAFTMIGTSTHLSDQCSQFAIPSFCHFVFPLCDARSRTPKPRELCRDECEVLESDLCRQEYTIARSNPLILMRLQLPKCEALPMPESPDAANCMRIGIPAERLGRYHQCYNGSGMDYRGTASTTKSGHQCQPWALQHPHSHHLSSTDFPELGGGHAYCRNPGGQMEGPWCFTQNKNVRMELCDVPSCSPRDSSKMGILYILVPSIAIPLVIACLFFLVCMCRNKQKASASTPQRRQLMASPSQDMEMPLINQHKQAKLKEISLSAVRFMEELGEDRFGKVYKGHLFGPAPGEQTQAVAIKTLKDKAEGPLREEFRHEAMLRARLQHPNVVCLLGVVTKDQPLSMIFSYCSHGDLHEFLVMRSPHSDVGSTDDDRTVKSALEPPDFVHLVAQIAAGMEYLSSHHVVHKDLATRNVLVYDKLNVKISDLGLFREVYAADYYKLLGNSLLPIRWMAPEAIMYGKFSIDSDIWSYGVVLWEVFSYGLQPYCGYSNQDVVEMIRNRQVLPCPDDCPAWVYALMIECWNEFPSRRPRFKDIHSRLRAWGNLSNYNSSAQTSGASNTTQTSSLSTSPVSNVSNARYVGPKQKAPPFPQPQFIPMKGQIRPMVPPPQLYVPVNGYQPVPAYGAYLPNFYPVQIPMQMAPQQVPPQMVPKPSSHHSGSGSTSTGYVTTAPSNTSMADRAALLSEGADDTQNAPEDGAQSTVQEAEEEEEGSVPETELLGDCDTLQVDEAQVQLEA
Sequence of UniProt P20645 (P20645 whole entry): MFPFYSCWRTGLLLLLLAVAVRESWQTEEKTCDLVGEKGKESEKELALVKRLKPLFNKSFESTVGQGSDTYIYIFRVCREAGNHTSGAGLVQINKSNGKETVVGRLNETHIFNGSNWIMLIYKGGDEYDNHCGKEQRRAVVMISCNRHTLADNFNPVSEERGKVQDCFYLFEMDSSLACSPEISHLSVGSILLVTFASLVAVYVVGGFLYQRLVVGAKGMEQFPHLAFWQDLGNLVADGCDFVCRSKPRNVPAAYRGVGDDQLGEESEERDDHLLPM
Sequence of UniProt P56199 (P56199 whole entry): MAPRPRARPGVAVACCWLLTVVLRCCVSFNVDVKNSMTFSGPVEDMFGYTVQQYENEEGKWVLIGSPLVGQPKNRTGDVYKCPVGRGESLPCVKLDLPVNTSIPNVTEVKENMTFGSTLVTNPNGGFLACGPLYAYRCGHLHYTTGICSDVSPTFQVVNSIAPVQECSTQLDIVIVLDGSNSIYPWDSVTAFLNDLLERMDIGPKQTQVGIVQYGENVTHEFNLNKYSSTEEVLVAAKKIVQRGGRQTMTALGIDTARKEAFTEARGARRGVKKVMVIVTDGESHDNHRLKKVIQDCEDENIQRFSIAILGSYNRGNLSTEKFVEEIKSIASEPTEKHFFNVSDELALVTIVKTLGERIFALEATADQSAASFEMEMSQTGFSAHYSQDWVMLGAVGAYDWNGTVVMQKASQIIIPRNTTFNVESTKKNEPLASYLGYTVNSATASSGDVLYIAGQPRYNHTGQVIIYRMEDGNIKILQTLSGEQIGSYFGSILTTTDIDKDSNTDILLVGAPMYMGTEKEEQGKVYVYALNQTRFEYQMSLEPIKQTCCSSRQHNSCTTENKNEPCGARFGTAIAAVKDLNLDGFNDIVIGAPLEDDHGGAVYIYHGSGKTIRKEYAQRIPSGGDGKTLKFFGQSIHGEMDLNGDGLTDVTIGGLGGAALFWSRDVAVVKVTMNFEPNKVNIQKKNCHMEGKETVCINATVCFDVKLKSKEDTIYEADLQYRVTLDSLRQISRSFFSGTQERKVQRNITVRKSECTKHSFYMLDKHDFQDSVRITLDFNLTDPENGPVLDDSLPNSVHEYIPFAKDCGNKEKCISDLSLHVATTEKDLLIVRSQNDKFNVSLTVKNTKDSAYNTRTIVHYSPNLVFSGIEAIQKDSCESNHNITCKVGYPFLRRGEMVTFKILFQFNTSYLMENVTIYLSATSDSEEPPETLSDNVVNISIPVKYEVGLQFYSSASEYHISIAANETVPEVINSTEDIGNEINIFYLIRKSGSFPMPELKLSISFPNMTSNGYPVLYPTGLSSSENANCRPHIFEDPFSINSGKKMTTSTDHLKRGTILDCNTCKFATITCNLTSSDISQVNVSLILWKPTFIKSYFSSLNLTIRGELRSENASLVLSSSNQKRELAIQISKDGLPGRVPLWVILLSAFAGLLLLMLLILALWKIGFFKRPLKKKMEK
Sequence of UniProt P51572 (P51572 whole entry): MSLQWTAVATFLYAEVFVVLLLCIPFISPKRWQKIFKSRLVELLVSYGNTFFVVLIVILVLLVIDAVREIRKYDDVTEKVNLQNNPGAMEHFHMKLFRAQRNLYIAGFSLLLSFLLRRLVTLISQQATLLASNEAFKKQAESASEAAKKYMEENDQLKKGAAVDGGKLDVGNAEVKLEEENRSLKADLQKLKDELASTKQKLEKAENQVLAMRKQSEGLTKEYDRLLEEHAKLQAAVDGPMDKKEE
Sequence of UniProt Q9NX63 (Q9NX63 whole entry): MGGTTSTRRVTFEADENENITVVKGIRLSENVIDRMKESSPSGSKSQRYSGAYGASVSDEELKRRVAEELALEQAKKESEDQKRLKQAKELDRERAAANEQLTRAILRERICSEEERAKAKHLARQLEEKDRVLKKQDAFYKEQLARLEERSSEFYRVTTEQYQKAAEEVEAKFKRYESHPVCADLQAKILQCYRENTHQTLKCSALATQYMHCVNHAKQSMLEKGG

Target | lysine labeling ratio R10:1
ALCAM (lysine site: K87) (UniProt Q13740) | 1.41 (active)
UniProt Q9NYQ7 (lysine site: K548) | 1.02 (active)
XRCC6 (lysine site: K299) (UniProt P12956) | 1.09 (active)
SERBP1 (lysine site: K68) (UniProt Q8NC51) | 5.36 (inactive)
HNRNPA2B1 (lysine site: K120) (UniProt P22626) | 5.33 (inactive)
SMOC1 (lysine site: K381) (UniProt Q9H4F8) | 1.04 (active)
ITGA6 (lysine site: K594) (UniProt P23229) | 6.44 (inactive)
PAICS (lysine site: K286) (UniProt P22234) | 1.42 (active)
RPL3 (lysine site: K229) (UniProt P39023) | 1.36 (active)
ACSL3 (lysine site: K222) (UniProt O95573) | 2.52 (inactive)
FLNA (lysine site: K837) (UniProt P21333) | 4.31 (inactive)
SPTBN1 (lysine site: K497) (UniProt Q01082) | 2.59 (inactive)
MYH9 (lysine site: K1862) (UniProt P35579) | 2.81 (inactive)
CHCHD3 (lysine site: K45) (UniProt Q9NX63) | 1.56 (active)
CSE1L (lysine site: K17) (UniProt P55060) | 1.76 (active)
IMPDH2 (lysine site: K422) (UniProt P12268) | 1.55 (active)
RPL28 (lysine site: K19) (UniProt P46779) | 0.79 (active)
CAPZA1 (lysine site: K19) (UniProt P52907) | 2.43 (inactive)
ITGA1 (lysine site: K1046) (UniProt P56199) | 0.547 (active)
DSG2 (lysine site: K254) (UniProt Q14126) | 8.19 (inactive)

Target | lysine labeling ratio R10:1
UniProt Q9HAB3 (lysine site: K437) | 2.11 (inactive)
NRP1 (lysine site: K538) (UniProt O14786) | 2.73 (inactive)
UniProt P18859 (lysine site: K46) | 4.7 (inactive)
UniProt P07437 (lysine site: K58) | 2.92 (inactive)
ROR2 (lysine site: K382) (UniProt Q01974) | 1.95 (active)
UniProt Q15149 (lysine site: K2553) | 3.44 (inactive)
PDIA3 (lysine site: K130) (UniProt P30101) | 3.07 (inactive)
YWHAQ (lysine site: K80) (UniProt P27348) | 3.11 (inactive)
RPL3 (lysine site: K373) (UniProt P39023) | 2.31 (inactive)
UniProt P05106 (lysine site: K98) | 1.59 (active)
CCT8 (lysine site: K326) (UniProt P50990) | 3.67 (inactive)
BCAP31 (lysine site: K176) (UniProt P51572) | 0.745 (active)
RPL3 (lysine site: K272) (UniProt P39023) | 2.04 (inactive)
NEGR1 (lysine site: K180) (UniProt Q7Z3B1) | 1.72 (active)
SLC3A2 (lysine site: K217) (UniProt P08195) | 7.33 (inactive)
FRAS1 (lysine site: K2396) (UniProt Q86XX4) | 1.59 (active)
LDHA (lysine site: K155) (UniProt P00338) | 2.54 (inactive)
M6PR (lysine site: K44) (UniProt P20645) | 2.9 (inactive)
CCT4 (lysine site: K489) (UniProt P50991) | 2.21 (inactive)
PSMD2 (lysine site: K551) (UniProt Q13200) | 2.34 (inactive)
